Source: ChEMBL document CHEMBL3988442, “University of Dundee, Small-Polar-MMV Screening Library” (2021)
The whole screen tested about 48,000 compounds, of which about 13,000 (27%) showed an effect of 50% or more. The list shows a part of the results.

Test system: Wolbachia pipientis
Experiment: Anti-Wolbachia Cell-Based Screen
Type: functional
Design: scale not given: in the data most compounds retested in dose-response had high values
Details: 5 µM

Compound | Percent Effect [%]
CCC(Nc1nnnn1-c1ccccc1)C(=O)NC1CCSCC1 (configuration not stated) | 2.585
CO[C@@H]1CCN(c2ncc(F)cn2)[C@@H]2CN(Cc3cccnc3)C[C@@H]21.O=C(O)C(F)(F)F.O=C(O)C(F)(F)F.O=C(O)C(F)(F)F | -6.486
CC(NC(=O)C1=NN(C)C(=O)CC1)c1ccc(Cl)cc1Cl (configuration not stated) | -11.2
CCc1nc(C(=O)N2CCN(C(=O)CCc3ccccc3)CC2)c[nH]1 | -3.201
COC(=O)c1ccc(NC2CCN(CC(F)(F)F)C2=O)cc1C (configuration not stated) | 4.628
Cc1cc(NC(=O)CNC2CCCN(c3cccnn3)C2)on1 (configuration not stated) | 92.8
CCc1nccn1CCNC1CCN(c2nc3ccc(Cl)cc3s2)CC1 | -30.49
c1ccc(C2CCCN2C2CSCCSC2)nc1 (configuration not stated) | 20.29
CCc1ccc2nc(NCCCN(CCO)CCO)cc(C)c2c1 | 14.19
COCCN1C(=O)[C@H]2CC[C@@H]1CN(C(=O)Cc1ccc(O)c(Cl)c1)C2 | 12.68
CN(Cc1ccc([S+](C)[O-])cc1)c1cncc(Br)c1 (configuration not stated) | 105.7
CN(C)CCNc1cc(-c2ncccc2C(F)(F)F)c2cc[nH]c2n1 | -6.362
CCSCCC(=O)NCc1cc2n(n1)CCN(C(=O)N(C)C)C2 | -0.2016
CN1CCN(CCCNC(=O)c2cc(Cl)c3c(c2)OCO3)CC1 | 11.84
CNC(=O)C(C)S(=O)(=O)Cc1csc(-c2cccs2)n1 (configuration not stated) | -15.96
O=C(C1CCCC1)N1CC2(CCN(C3COC3)C2)Cc2ccccc21 (configuration not stated) | 95.07
CCc1n[nH]c(C2CN(C(=O)c3cnc(C)s3)CCO2)n1 (configuration not stated) | 1.148
CCN(Cc1ccc2c(c1)OCCO2)C(=O)NCc1cc[nH]n1 | -1.226
CN(C)c1cc(CNC(=O)c2ccc(=O)[nH]n2)ccn1 | 0.8371
O=C(C1CCOCC1)N1C[C@@H]2C[C@@H](c3nc(C4CC4)cs3)O[C@@H]2C1.O=C(O)C(F)(F)F | 2.3
c1sc(C2CCCC2)nc1CN1CCn2c(nnc2C2CC2)C1 | -0.3735
Cc1csc(C(Cc2ccsc2)NC(=O)CN(C)Cc2cccnc2)n1.Cl (configuration not stated) | 118.2
COc1ccc(CN(C)C(=O)NCc2c(C)cc(C)[nH]c2=O)cc1 | -0.4347
CC(C)c1cc(C(=O)N2CCN(Cc3ccsc3)CC2)n[nH]1 | 8.435
COC(=O)c1cccc(S(=O)(=O)Nc2ncc(C)s2)c1 | -16.51
COCCNC(=O)C(C)N1CCN(C)CC1.O=C(O)C(=O)O (configuration not stated) | 114.3

Compound | Percent Effect [%]
COc1ccc(C)cc1C(C)NS(=O)(=O)c1ccc2c(c1)CCC(=O)N2 (configuration not stated) | -0.1201
CCc1ccc(C(=O)O)cc1S(=O)(=O)Nc1ccc(F)c(C#N)c1 | 3.443
Cc1csc(CNC(=O)NCCc2ccc3c(c2)OCCO3)n1 | -0.3298
Cc1nc2n(n1)CC(NCCc1cccs1)CC2 (configuration not stated) | 7.216
Cc1csc(NC(=O)C2CSCCC(=O)N2)n1 (configuration not stated) | -7.391
COCCNC(=O)[C@H]1C[C@H]2OCC[C@H]2N(Cc2ccoc2)C1.O=C(O)C(F)(F)F | 2.424
Cc1ccc(NC2CCN(C(=O)CCc3nccs3)CC2)nn1 | 139
COCCC(=O)N1CCN(C)c2ncccc2C1 | -0.6435
O=C(Nc1nncs1)c1ccc(O)nc1 | -7.078
CN(Cc1noc(C2CC2)n1)C1CCN(CC(=O)N2CCOCC2)C1 (configuration not stated) | 87.19
Cc1nc(N2CCN(C(=O)c3cccs3)CC2)cc(-n2cccc2)n1 | 0.4402
Fc1ccc(OCc2nnc([C@H]3CCN(Cc4cccnc4)C3)o2)cc1 | 16.65
Cc1nc(CN2CCc3cc(C(=O)O)c(N(C)C)nc3CC2)cs1.O=C(O)C(F)(F)F.O=C(O)C(F)(F)F | 99.11
CN(C(=O)c1ccc(C#N)cc1)C1CCN(c2ccccn2)CC1 | 4.986
COCc1cc(C[C@@H]2CC[C@H](O)[C@@H](CNCC(C)C)O2)no1 | -7.367
COc1ccnc(N2CCN(Cc3ncc(-c4ccccc4)o3)CC2)n1 | -5.442
CCC(C)NC(=O)c1coc(COc2cccc(F)c2)n1 (configuration not stated) | -23.89
COCCN(C)C(=O)Cn1cccc(OC)c1=O | -3.023
CCCN1CCC(CC(=O)NCc2cc(C)nn2C)CC1 | -10.83
COc1ccc(-c2ccc(C(=O)NS(C)(=O)=O)c(F)c2)c(F)c1 | 2.644
N#Cc1ccccc1N1CCCN(C(=O)CCn2cccn2)CC1 | -8.555
CCc1ccc(NC(=O)N2C[C@H]3C[C@H](C(=O)N4CCCC4)[C@@H](C2)O3)cc1 | 103.5
COCCN1CCC(CNC(=O)C2(c3cccc(C)c3)CC2)C1 (configuration not stated) | 112.6
CCC(C)NC(=O)Cn1ccc2c(C)nn(CC)c2c1=O (configuration not stated) | 121.4
O=C(NC1CCCC1)c1cc2c(s1)CCN2C(=O)c1ccccc1 | 94.77
CCN1CCOC(CNCc2csc(C)n2)C1 (configuration not stated) | 88.2

Compound | Percent Effect [%]
COc1ccc(-c2c(C(C)C)nn3c(=N)c(C#N)n[nH]c23)cc1 | 89.55
CCc1nccn1CC(=O)N1CCN(C2CCc3ccccc3C2)CC1 (configuration not stated) | -21
Cc1cnc(CN(C)C2CCN(CC(=O)Nc3c(C)n[nH]c3C)C2)o1 (configuration not stated) | -8.354
CC(C)N1CCC(Cc2cc(-c3cccc(C(=O)O)c3)ncn2)C1 (configuration not stated) | -6.349
COc1cc(CNC2CCN(c3ccccc3)C2)cc(OC)c1OC (configuration not stated) | 0.4794
Cc1ccc(CN2CCC3(CCCN(C(=O)N(C)C)C3)C2)cc1 (configuration not stated) | -1.979
CCn1nc(CC(C)C)cc1C(=O)NCc1c(C)cc(C)nc1OC | 140.7
CC(C)c1nnc2n1CCN(C(=O)c1cccc(OCC(N)=O)c1)C2 | -10.94
COc1ccc(CNC(=O)NCc2cc(C)oc2C)cc1 | 2.864
O=C(c1ccc(Cl)cc1)N1CCC2(C1)C(=O)Nc1ccccc12 (configuration not stated) | 123
O=C(O)C(F)(F)F.O=S(=O)(N[C@@H]1CCO[C@]2(CCN(CC3CCOCC3)C2)C1)C1CC1 | -3.129
CCCc1nnc(C(=O)N(C)Cc2cnc3ccccn23)o1 | -16.11
O=C(CCc1ccccc1)N1C[C@@H]2CN(Cc3ccoc3)CCO[C@@H]2C1.O=C(O)C(F)(F)F | 22.25
CC(C)Cc1n[nH]c(C2CC(=O)N(CC(C)C)C2)n1 (configuration not stated) | -3.52
CS(=O)(=O)N1CCO[C@@H]2CN(Cc3ccc(F)cc3)CC[C@@H]2C1.O=C(O)C(F)(F)F | -0.3298
COCCS(=O)(=O)NC(C)c1cccc(-n2cccn2)c1 (configuration not stated) | 2.381
Oc1cccc(-c2cc(CC3(N(CC4CC4)CC4CC4)COC3)no2)c1 | 2.791
O=C(NCCn1cc(Cl)cn1)C1CCN(C(=O)C2CC2)CC1 | 13.04
Cl.NCC1CCCCN1C(=O)Cc1cccc(Cl)c1 (configuration not stated) | -19.94
COCC(O)CN(C)C(=O)c1cccc(-c2csc(C)n2)c1 (configuration not stated) | -1.754
O=C(CC1CCCC1)N1CCCC1c1nc(O)cc(-c2ccccn2)n1 (configuration not stated) | -10.15
O=C(O)C(F)(F)F.O=C(c1ccc(F)cc1)N1C[C@@H]2OCCN(c3ncccn3)[C@@H]2C1 | -10.32
CN(Cc1ccon1)CC1CCOc2ccccc2C1 (configuration not stated) | -13.25
CCOCCCC(=O)N1CCN(C(=O)Cc2cccc(OC)c2)CC1 | -5.603
CC(C)NS(=O)(=O)c1cc(C(=O)O)cc(-c2ccc3c(c2)OCCO3)c1 | -21.29
Cc1noc(C)c1C(=O)N1CCC2(CCc3ccccc3C(=O)N2)C1 (configuration not stated) | 127.4

Compound | Percent Effect [%]
Cc1ccccc1OCCC(=O)OC(C)C(=O)Nc1sccc1C(N)=O (configuration not stated) | 15.81
Cc1nn(-c2ccccc2)c(C)c1CNC(=O)NC1CC(=O)N(C)C1 (configuration not stated) | 1.592
COCC1c2nnn(C)c2CCN1C(=O)c1ccc(OC)c(F)c1 (configuration not stated) | 111.1
CS(=O)(=O)N1CC[C@H]2OCC[C@@]2(C(=O)NCc2ccccn2)C1.O=C(O)C(F)(F)F | 125.2
CCc1nc2ccccc2c(=O)n1CC1(O)CCN(S(C)(=O)=O)CC1.Cl | -5.087
Cc1nc(CC(=O)N2CCC(c3ccn4nccc4n3)CC2)cs1 | 100.2
CCc1n[nH]c(C2CN(C(=O)c3ccc(Cl)cn3)CCO2)n1 (configuration not stated) | 105.2
O=C(CSC1=NS(=O)(=O)c2cc(Cl)ccc2N1)c1ccccc1 | 112.7
N#Cc1ccc(CN2CCCCC2Cn2cncn2)cc1 (configuration not stated) | 10.73
Cc1ncsc1C(=O)OCCN1CCCc2ccccc21 | 101.6
O=C(CNc1cc(-c2ccccc2)nc2ccnn12)NC1CC1 | -3.438
CNC(=O)CN(C)S(=O)(=O)c1c(Br)cc2[nH]c(=O)oc2c1Cl | -6.435
Cc1nc(CN2CCc3nn(C(C)C)c(=O)cc3C2)oc1C | -3.167
Cc1ccn(-c2ccccc2NCc2ccccn2)n1 | 5.866
O=C(O)c1cn(CC2CCCN(c3nccc4occc34)C2)nn1 (configuration not stated) | 6.714
CCn1nc2c(cc1=O)CN(Cc1nc(N)c3ccccc3n1)CC2 | 12.33
CC(NC(=O)N(C)Cc1ccsc1)c1nncn1C (configuration not stated) | -12.05
COc1ccccc1C1(C(=O)N2CCN(CC(C)O)CC2)CC1 (configuration not stated) | -12.51
O=C1NC(c2ccccc2)=N[C@@]12CC[C@@H]1CN(S(=O)(=O)C3CC3)C[C@@H]12 | 2.973
CN1C(=O)CC[C@@H]2N(C(=O)CCc3cccnc3)CCCC[C@@]21C | 73.04
COc1ccc(C(CNC(=O)Nc2cn[nH]c2)N2CCOCC2)cc1 (configuration not stated) | -0.482
O=C(c1cc(F)ccc1F)C1CCN(C(=O)c2cccnc2O)CC1 | -3.966
COc1ccc(-c2nc3c([nH]2)CCCNC3=O)cc1OC | 96.66
CN(C)C(=O)COCC1CN(Cc2cccs2)Cc2ncn(C)c21.O=C(O)C(F)(F)F.O=C(O)C(F)(F)F (configuration not stated) | 100.2
